Data from PMC4336329 (PLoS ONE, 2015).
The campaign covered roughly 310,000 compounds. About 14,000 (4.5%) showed an effect of 50% or more. The effect is printed as a negative number. Only a selection was taken, and strong results are over-represented in it overall.

Each compound was assayed against human ether-à-go-go-related gene (hERG) potassium channel (human, UniProt Q12809) (assay: primary screen, population patch clamp on CHO cells stably expressing hERG; higher = less effect of the substance).
Sequence of human ether-à-go-go-related gene (hERG) potassium channel (Q12809 whole entry, looked up): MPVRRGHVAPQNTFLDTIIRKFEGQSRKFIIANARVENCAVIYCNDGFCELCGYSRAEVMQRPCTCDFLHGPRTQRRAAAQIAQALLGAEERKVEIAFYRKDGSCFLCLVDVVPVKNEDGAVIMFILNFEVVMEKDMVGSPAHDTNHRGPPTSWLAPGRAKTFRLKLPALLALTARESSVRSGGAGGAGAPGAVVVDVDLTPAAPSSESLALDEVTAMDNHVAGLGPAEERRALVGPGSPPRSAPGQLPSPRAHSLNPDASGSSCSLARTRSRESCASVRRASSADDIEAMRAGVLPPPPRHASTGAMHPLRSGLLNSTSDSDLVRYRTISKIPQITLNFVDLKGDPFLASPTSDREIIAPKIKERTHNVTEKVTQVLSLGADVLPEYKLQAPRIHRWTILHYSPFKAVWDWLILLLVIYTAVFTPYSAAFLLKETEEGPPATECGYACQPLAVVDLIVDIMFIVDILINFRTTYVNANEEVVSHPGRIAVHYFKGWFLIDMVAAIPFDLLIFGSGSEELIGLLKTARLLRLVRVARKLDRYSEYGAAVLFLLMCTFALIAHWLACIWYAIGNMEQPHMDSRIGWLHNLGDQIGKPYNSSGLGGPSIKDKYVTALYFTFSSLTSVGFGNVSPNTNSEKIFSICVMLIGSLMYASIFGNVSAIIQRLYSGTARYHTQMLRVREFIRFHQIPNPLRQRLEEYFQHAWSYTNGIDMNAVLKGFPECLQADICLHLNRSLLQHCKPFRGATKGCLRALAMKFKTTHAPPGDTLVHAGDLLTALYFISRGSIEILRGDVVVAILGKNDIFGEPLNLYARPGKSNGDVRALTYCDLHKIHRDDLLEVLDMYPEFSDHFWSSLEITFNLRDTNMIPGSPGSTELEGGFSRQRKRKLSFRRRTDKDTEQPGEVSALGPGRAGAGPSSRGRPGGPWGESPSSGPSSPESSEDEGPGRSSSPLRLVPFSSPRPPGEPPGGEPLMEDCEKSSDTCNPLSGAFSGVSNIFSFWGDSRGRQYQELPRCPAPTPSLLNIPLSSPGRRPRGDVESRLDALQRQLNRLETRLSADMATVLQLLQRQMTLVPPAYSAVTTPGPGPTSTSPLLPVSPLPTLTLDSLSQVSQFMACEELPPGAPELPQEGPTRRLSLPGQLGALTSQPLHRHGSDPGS
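Also: peak tail current of the secondary pulse compared with the same well before compound.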

Row | Compound | hERG current change (%, negative = inhibition) at 10uM
1 | O=C(c1ccc(CN2CCc3ccccc3C2)cc1)N1CCCCC1 | -9.72%
2 | Cc1ccc(C(=O)NNC(=O)CSc2nnc(-c3ccncc3)n2-c2ccc(C)cc2)cc1 | -51.4%
3 | Cc1cc(C)cc(N(CCC#N)C(=O)COC(=O)CN2C(=O)NC(C)(C)C2=O)c1 | 19.6%
4 | COc1ccc(/C=N\NC(=O)c2ccccc2F)cc1COc1ccc(F)cc1 | 27.1%
5 | O=C(NCC(=O)N1CCN(c2ccccn2)CC1)c1ccc(Br)o1 | -15.3%
6 | CC(=O)N1CCC(=NNc2ccnc3cc(Cl)ccc23)CC1 | -22.2%
7 | COC(=O)c1ccc(Oc2cc(C)nc(-n3nc(C)cc3C)n2)cc1 | -22.4%
8 | CCC(=O)Nc1sc2c(c1C(N)=O)CCN(C(C)=O)C2 | 10.7%
9 | CCN(CC(=O)Nc1ccc(NC(C)=O)cc1)C(=O)c1cccc2ccccc12 | 1.23%
10 | COc1cccc2cc(C(=O)NCc3ccccc3Cl)c(=O)oc12 | 6.78%
11 | COc1ccc(OCC(=O)N2CCN(C(=O)Cc3ccccc3)CC2)cc1 | -32.5%
12 | COC(=O)C1C(O)CCC2CN3CCc4c([nH]c5ccccc45)C3CC21 (stereo not drawn) | -21.1%
13 | O=C(OCC(=O)N1CCN(C(=O)c2ccco2)CC1)c1cccc(F)c1 | -16.8%
14 | COc1ccc2c(c1)c(C(=O)O)c(C)n2C(C)C | 13.3%
15 | CC(C)N(Cc1nc(-c2ccc(Cl)cc2)no1)C(=O)c1cccs1 | -8.63%
16 | N#CCCN1CCN(C(CNS(=O)(=O)c2ccc(Cl)cc2)c2ccccc2)CC1 (stereo not drawn) | -34.2%
17 | Cl.Oc1cccc(Nc2c3ccccc3nc3ccccc23)c1 | -17.6%
18 | CCc1nn2c(N3CCOCC3)cc(C)nc2c1-c1ccc(F)cc1 | 0.767%
19 | COCCn1c(SCC#N)nnc1-c1ccc2c(c1)OCO2 | -24.2%
20 | Cc1ccc(OCC(O)CN2CCN(Cc3ccc4c(c3)OCO4)CC2)cc1C.Cl (stereo not drawn) | -61.1%
21 | Cc1ccc(S(=O)(=O)N2CCN(c3ccccc3)CC2)cc1 | 13%

Row | Compound | hERG current change (%, negative = inhibition) at 10uM
22 | CCOC(=O)C1CCN(c2c(NCc3ccc(C(=O)N(C)Cc4ccccc4)cc3)c(=O)c2=O)CC1 | -65.2%
23 | Cc1ccsc1C(=O)C1CCCN(Cc2cnc(N)nc2)C1 (stereo not drawn) | -4.85%
24 | N#Cc1cccnc1N1CCN(C(=O)c2cccc3c2C(=O)c2ccc(Cl)cc2S3(=O)=O)CC1 | -56.6%
25 | COc1ccc(C(=O)COC(=O)CNC(=O)c2ccc(OC)cc2)cc1 | -52.6%
26 | COc1ccc(N2C(=O)C3C(c4ccc(OC)cc4O)NC(Cc4ccccc4)(C(=O)O)C3C2=O)cc1 (stereo not drawn) | 19.5%
27 | CCc1ccc(NC(=O)CCNS(=O)(=O)c2cccc3nsnc23)cc1 | -14.9%
28 | OCCC1CN(C2CSCCSC2)CCN1Cc1ccccc1 (stereo not drawn) | 11.9%
29 | C=CCNC(=O)/C(=C/c1cccc([N+](=O)[O-])c1)NC(=O)c1ccccc1 | -31.2%
30 | O=C(Nc1ccc(C(F)(F)F)cc1)N1CCN(c2ccnc3cc(Cl)ccc23)CC1 | -62.2%
31 | Cc1cccc(-n2ncc3c(N4CC(C)CC(C)C4)ncnc32)c1 (stereo not drawn) | 8%
32 | Cc1ccc(OCCOCCN2CCCC2)c(Br)c1.O=C(O)C(=O)O | -24.7%
33 | COc1ccc(OCC(=O)Nc2ccc3c(c2)OCO3)cc1 | -0.489%
34 | O=C(CSc1nc(N2CCOCC2)nc(N2CCOCC2)n1)Nc1ccccc1F | 19.2%
35 | O=C(CCc1nc2ccccc2s1)N1CCN(S(=O)(=O)c2cccs2)CC1 | -66.7%
36 | COCCOC(=O)c1cc(C(=O)c2cc(F)ccc2O)coc1=N | 9.29%
37 | O=C(NCc1cccs1)c1cc(-c2cccc(Cl)c2)on1 | -16.1%
38 | Cc1ccc(C)c(S(=O)(=O)N2CCN(C(=O)Nc3ccccc3)CC2)c1 | -26.1%
39 | Cc1ccc(S(=O)(=O)N2CCC(C(=O)NCc3ccccc3Cl)CC2)cc1 | -4.47%
40 | CCCCNC(=O)C1CCCN1C(=O)Nc1cccc(OC)c1 (stereo not drawn) | 14%
41 | CCCCCn1cc(C(=O)C(=O)N2CCOCC2)c2ccccc21 | -26.3%
42 | CCOC(=O)C1CCN(CC(O)COc2ccc(C(C)(C)C)cc2)CC1.Cl (stereo not drawn) | -70.4%
